Rows were chosen to be rich in hits. Some 7.6% of all compounds tested hit in one or more screens of this group.
VP16 counter = VP16 counterscreen qHTS for inhibitors of ROR gamma transcriptional activity | Drosophila S2 Gal4-VP16 UAS-luciferase, luminescence, 20 h | Potency, µM (top dose mostly 53.6 µM), for inactives: at the highest dose activity, negative = inhibition, most hits filed as inhibitors | 310,000 tested, 3.5% active;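 note: Gal4-VP16 expression switched on by copper sulfate through the metallothionein promoter; potency is the fitted concentration of half-maximal effect; % is set by controls: 0 for no effect and ±100 for the full control effect; nearly all actives have a fitted effect of over 50% in size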
BRCA1 expr up = qHTS Assay to Identify Small Molecule Activators of BRCA1 Expression; MCF7-BRCA1-FFLuc reporter, luminescence, 48 h; response scale: scaled: vehicle 0%, 10 µM genistein 100%; 380,000 tested, 1.1% active; Potency, µM (top dose mostly 46.1 µM), inactives show at the highest dose activation, usual class: activators; AID 624202, 2012; note: potency is the fitted concentration of half-maximal effect; nearly all actives have a fitted effect of over 80% in size
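MCF7-BRCA1-FFLuc, 2000 cells/well; 2 h attach, 37 °C/5% CO2; compound 48 h; luciferase substrate 15 min; luminescence end-point. Norm. to genistein 10 microM max activation and DMSO; concentration-response curves fitted.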
ELG1 DNA repair = qHTS screen for small molecules that inhibit ELG1-dependent DNA repair in human embryonic kidney (HEK293T) cells expressing luciferase-tagged ELG1 | HEK293T ELG1-luciferase reporter, luminescence, 16 h; DNA damage induced by 5-fluorouridine | Potency, µM (series often up to 46.1 µM), for inactives: at the highest dose activity change, negative = inhibition, most hits filed as inhibitors | 330,000 tested, 2.3% active; note: potency is the fitted concentration of half-maximal effect; % is set by controls: 0 for no effect and ±100 for the full control effect; nearly all actives have a fitted effect of over 55% in size
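DMSO vehicle served as the neutral condition. Each well held 2,000 cells given 5-fluorouridine plus compound; after 16 hr at 37 °C/5% CO2, ONE-Glo was added and luciferase measured 30 min later.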
p53 reactivation = qHTS assay for re-activators of p53 using a Luc reporter; AID 504706, 2011; 320,000 tested, 0.063% active; H1299 p53-A138V BP100-luciferase reporter, luminescence, 24 h; Potency, µM (series often up to 92.2 µM), for inactives: top-dose activity change, positive = activation, usual class: activators; note: potency is the fitted concentration of half-maximal effect; % of control where 0% means no effect; nearly all actives have a fitted effect of over 45% in size
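p53-null H1299 cells stably carrying temperature-sensitive p53-A138V and a BP100-luciferase reporter were pinned with compounds (4-point, 1:5 series) and held 24 hrs at 37 deg C. Luminescence was read 10 min after detection reagent.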
RORgamma inh = qHTS for inhibitors of ROR gamma transcriptional activity. Nuclear receptor ROR-gamma (Mus musculus), P51450. Drosophila S2 Gal4-RORgamma UAS-luciferase reporter, 20 h. Potency, µM (top dose mostly 53.6 µM), inactives show at the highest dose activity change, negative = inhibition, actives largely listed as inhibitors. 310,000 tested, 5.4% active; note: potency is the fitted concentration of half-maximal effect; % is set by controls: 0 for no effect and ±100 for the full control effect; nearly all actives have a fitted effect of over 60% in size
Target sequence (P51450 whole entry, looked up, the tested form may be a part): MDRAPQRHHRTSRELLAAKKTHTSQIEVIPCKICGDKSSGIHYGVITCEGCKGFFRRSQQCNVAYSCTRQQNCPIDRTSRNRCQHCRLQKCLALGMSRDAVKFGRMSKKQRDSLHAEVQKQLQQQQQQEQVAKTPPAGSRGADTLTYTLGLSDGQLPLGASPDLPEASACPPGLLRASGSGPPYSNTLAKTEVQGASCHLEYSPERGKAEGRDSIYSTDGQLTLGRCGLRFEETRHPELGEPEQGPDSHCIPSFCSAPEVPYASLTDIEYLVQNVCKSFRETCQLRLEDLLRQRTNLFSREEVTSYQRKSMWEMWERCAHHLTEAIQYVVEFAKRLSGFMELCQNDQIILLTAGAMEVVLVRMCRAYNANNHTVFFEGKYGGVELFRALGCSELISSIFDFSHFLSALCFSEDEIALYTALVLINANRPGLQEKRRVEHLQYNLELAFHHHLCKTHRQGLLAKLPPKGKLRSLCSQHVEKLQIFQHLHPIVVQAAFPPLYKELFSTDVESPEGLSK
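ROR gamma transcriptional activity was tracked as Gal4-UAS luciferase output in stably transfected Drosophila Schneider cells, with compound added 1 hr before 700 uM copper sulfate induction and a 20 hr ambient-temperature incubation.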
Giardia kill = Small Molecules that selectively kill Giardia lamblia: qHTS | Giardia lamblia trophozoite viability | activity change, % at 7.66 µM, hits read low | 340,000 tested, 0.15% active; in the data active = activity change below about -80%; inconclusive = between about -30% and that limit;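 note: parasites exposed to compound for two days anaerobically before the ATP read; % is set by controls: 0 for no effect and ±100 for the full control effect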
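ATP-content bioluminescence gauges trophozoite survival. Cells (100/well) receive compound and incubate anaerobically for 48 hrs at 37 deg C; detection reagent follows for 15-30 min at room temperature.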
Numbers without * were called inactive; ? = inconclusive; . = not tested or not shown; [ ] = another dose, or the depositor's remark. Unless noted, calls come from the whole dose curve; as a rule, active = well fitted curve in the direction sought with a large enough effect; inconclusive = small, poorly fitted or top-dose-only effect, or another doubt; inactive = no such curve, though single readings can be large; an effect the other way counts as inactive or inconclusive.

SMILES	VP16 counter	BRCA1 expr up	ELG1 DNA repair	p53 reactivation	RORgamma inh	Giardia kill
COC(=O)C(COC(=O)c1c(F)cccc1F)NC(=O)c1c(F)cccc1F (stereo not drawn)	-15%	-16%	4%	-12%	-30%	-1
COc1cccc(F)c1C(C[N+](=O)[O-])c1c(N)n(C)c(=O)n(C)c1=O (stereo not drawn)	11µM*	-82%	18µM*	-14%	7.1µM*	-21
COc1ccc(OC)c(S(=O)(=O)Nc2cccc(C(C)=O)c2)c1	4%	0%	1%	-3%	25%	2
C=CCNC(=S)NNC(=O)c1ccc(OCCCC)cc1	?	4%	-8%	0%	8.9µM*	-25
N#Cc1ccc(-c2cn(-c3ccccc3)c3[n+]2CCCS3)cc1	7%	9%	-3%	1%	-8%	18
COC(=O)c1cc(C(=O)Nc2nc3ccccc3[nH]2)cc([N+](=O)[O-])c1	-24%	71%	-27%	16%	1.4µM*	-7
O=C(N/N=C/c1ccc(O)cc1)c1cc(C2CC2)[nH]n1	5%	3%	2%	19%	1%	-17
CCCn1c(NC(=S)Nc2ccccc2)nc2ccccc21	1.1µM*	-86%	?	?	1µM*	13
C/C(=N\NC(=O)c1nnn(-c2nonc2N)c1CSc1ccc(C)cc1)c1ccco1	12%	-4%	2%	10%	-17%	-14
CC(=O)c1cccc(S(=O)(=O)N2CCCC(c3nc4c(nnn4Cc4ccc(C)cc4)c(=O)[nH]3)C2)c1 (stereo not drawn)	-15%	-26%	?	-4%	14%	26
O=c1c(-c2ccc(O)cc2)coc2cc(OC3OC(CO)C(O)C(O)C3O)cc(O)c12 (stereo not drawn)	-2%	8.9µM*	?	?	-11%	2
Cc1cc(C)c(Nc2ncnc(N)n2)c(C)c1	-7%	-12%	25%	2%	-25%	0
CC(=O)c1cccc(NC(=O)C(OC(=O)c2ccccc2NS(=O)(=O)c2cccs2)c2ccccc2)c1 (stereo not drawn)	?	-1%	-9%	23%	32%	5
COc1ccc(NC(=O)c2ccc3c(c2)NC(=O)CS3)cc1	.	87%	?	?	.	-14
Cc1cc(/C=C2\NC(=S)N(C)C2=O)ccc1N1CCCC1	?	5µM*	2%	10%	3.5µM*	20
O=C(NNc1ncnc2c1cnn2-c1ccc(F)cc1)c1ccco1	10µM*	38%	5%	0%	8.9µM*	17
O=C(COc1ccc2ccccc2c1)Nc1nccs1	16µM*	22%	?	2%	10µM*	?
COc1ccc2cc3c(N)c(C(=O)NCc4ccco4)sc3nc2c1	?	5.6µM*	?	-4%	?	2
S=C1NC2(CCCC2)N=C1c1ccccc1	-3%[10 µM]	3%	13%	10%	5µM*	19
Cc1cnn(-c2ccc3nnc(-c4ccc(Cl)cc4)n3n2)c1	3%	-5%	20%	-14%	16%	22
COc1cc(/C=N/NC(=S)Nc2cccc(C(=O)O)c2)ccc1O	-21%	-43%	-7%	-6%	?	-22
COC(=O)c1ccc2c(=O)n(CCCCCC(=O)O)c(=S)[nH]c2c1	14µM*	-49%	5%	-10%	7.1µM*	-12
O=C(COc1ccccc1)N(CCc1ccccc1)c1nc(-c2ccc(F)cc2)cs1	-3%	0%	?	?	13%	-29
COCCn1cc(C(=S)N2CCOCC2)c2ccccc21	9%	-3%[1.84 µM]	?	-3%	-15%	-8
O=C(Nc1ncc(Cc2ccccc2Cl)s1)c1ccc(-c2cccc([N+](=O)[O-])c2)o1	?	-3%	13µM*	2%	5µM*	-4
COc1cccc(C(=O)Nc2ccc3nc(N4CCN(c5ncccn5)CC4)cc(C)c3c2)c1OC	-5%	.	2.6µM*	-6%	?	.
N=C(N)S/C=C\C(=O)O	32µM*	.	.	.	32µM*	.
